{"source": "PubChem BioAssay (NCI)", "key": {"[1]": {"assay": "NCI Yeast Anticancer Drug Screen. Data for the rad52 strain (AID 147);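 note: 0% = growth of vehicle-treated control cultures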", "settings": "S. cerevisiae rad52 mutant growth inhibition, hits give high values", "method_in_brief": "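Vehicle-treated cultures served as the reference for growth inhibition of compound-exposed yeast bearing a DNA repair mutation.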"}, "[2]": {"assay": "NCI Yeast Anticancer Drug Screen. Data for the wt1 strain (AID 149);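 note: 0% = growth of vehicle-treated wt1 cultures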", "settings": "S. cerevisiae wt1 strain (SPY 50644) growth inhibition, hits give high values", "method_in_brief": "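Measured: growth of wt1 yeast under compound versus vehicle treatment, reported as inhibition.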"}, "[3]": {"assay": "NCI Yeast Anticancer Drug Screen. Data for the rad50EPP+ strain (AID 151);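 note: 0% = growth of vehicle-treated control cultures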", "settings": "S. cerevisiae rad50 mutant strain, hits give high values", "method_in_brief": "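In this screen, rad50EPP+ yeast were exposed to compounds. Growth inhibition was scored against vehicle-treated controls.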"}, "[4]": {"assay": "NCI Yeast Anticancer Drug Screen. Data for the rad50 strain (AID 155);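 note: 0% = growth of vehicle-only cultures of the same strain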", "settings": "S. cerevisiae rad50 strain growth inhibition, hits give high values", "method_in_brief": "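Growth of the mutant yeast was measured after compound exposure and referenced to vehicle-treated cultures.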"}, "[5]": {"assay": "NCI Yeast Anticancer Drug Screen. Data for the mec2-1 strain (AID 157)", "settings": "S. cerevisiae mec2-1 strain, hits give high values", "method_in_brief": "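Vehicle-treated cultures served as reference for growth inhibition of compound-exposed mec2-1 yeast.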"}, "[6]": {"assay": "NCI Yeast Anticancer Drug Screen. Data for the rad14 strain (AID 159);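 note: 0% = growth of vehicle-treated control cultures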", "settings": "S. cerevisiae rad14 strain growth inhibition, hits give high values", "method_in_brief": "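Here, inhibition of yeast growth was measured after compound exposure, using a strain with a genetic defect in DNA damage repair and vehicle-treated cultures as the reference.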"}, "[7]": {"assay": "NCI Yeast Anticancer Drug Screen. Data for the sgs1 mgt1 strain (AID 161);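 note: 0% = growth of cultures given vehicle only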", "settings": "S. cerevisiae sgs1 mgt1 strain, hits give high values", "method_in_brief": "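Test agents were incubated with a DNA-repair-mutant yeast strain. Growth was then read and compared against vehicle-treated controls.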"}, "[8]": {"assay": "NCI Yeast Anticancer Drug Screen. Data for the CLN2oe strain (AID 163);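 note: 0% = growth of vehicle-only control cultures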", "settings": "S. cerevisiae CLN2oe strain, hits give high values", "method_in_brief": "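Inhibition relative to vehicle-treated yeast is reported. Cells: strain with genetic alteration in cell-cycle control, grown with compound.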"}, "[9]": {"assay": "NCI Yeast Anticancer Drug Screen. Data for the cln2 rad14 strain (AID 165);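 note: 0% = growth equal to vehicle treated cultures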", "settings": "S. cerevisiae cln2 rad14 strain, hits give high values", "method_in_brief": "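Each compound was tested on cln2 rad14 yeast. Inhibition of growth was calculated against vehicle-exposed controls.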"}, "[10]": {"assay": "NCI Yeast Anticancer Drug Screen. Data for the bub3 strain (AID 167)", "settings": "S. cerevisiae bub3 mutant strain, hits give high values", "method_in_brief": "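Whole-cell yeast assay. The mutant strain was incubated with compounds, and growth inhibition was determined by comparison with vehicle-treated cells.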"}, "[11]": {"assay": "NCI Yeast Anticancer Drug Screen. Data for the wt2 strain (AID 169);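 note: 0% = growth of vehicle-treated yeast cultures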", "settings": "S. cerevisiae wt2 strain growth inhibition, hits give high values", "method_in_brief": "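Inhibition of yeast growth was determined after compound treatment, normalised to controls receiving only vehicle.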"}, "[12]": {"assay": "NCI Yeast Anticancer Drug Screen. Data for the mlh1 strain (AID 171);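 note: 0% = growth of vehicle-treated control cultures of the same strain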", "settings": "S. cerevisiae mlh1 strain growth inhibition, hits give high values", "method_in_brief": "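Vehicle-normalised growth inhibition of a repair- or checkpoint-altered yeast strain following compound treatment.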"}, "[13]": {"assay": "NCI Yeast Anticancer Drug Screen. Data for the sgs1 strain (AID 173);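 note: 0% = growth of vehicle-only control cultures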", "settings": "S. cerevisiae sgs1 mutant, hits give high values", "method_in_brief": "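Screen format: yeast with repair or checkpoint alterations, compound exposure, growth read relative to vehicle.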"}, "[14]": {"assay": "NCI Yeast Anticancer Drug Screen. Data for the mlh1 rad18 strain (AID 175)", "settings": "S. cerevisiae mlh1 rad18 strain growth inhibition, hits give high values", "method_in_brief": "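Vehicle-treated cultures served as the reference for growth inhibition in a yeast strain carrying DNA damage repair alterations exposed to each compound.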"}, "[15]": {"assay": "NCI Yeast Anticancer Drug Screen. Data for the rad18 strain (AID 177)", "settings": "S. cerevisiae rad18 mutant growth inhibition, hits give high values", "method_in_brief": "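Test articles were incubated with altered yeast defective in DNA damage repair. Results are given as inhibition of growth versus vehicle.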"}, "[16]": {"settings": "at 5.0 µM (retest, dose inferred, filed as 0.5)"}, "[17]": {"settings": "at 50.0 µM (retest, dose inferred, filed as 5.0)"}}, "note": "Compounds without any hit were thinned out: in the full panel of roughly 79,000, 15% have a hit. Unmarked numbers belong to inactive results. Active and inactive are the calls of the source. Cut-off read from the data, not from the text of the source: active = growth inhibition above about 70%; inactive = the rest."}
{"smiles": "Cn1c(=O)c(-c2ccccc2)c(N=[N+]=[N-])c2ccccc21", "values": [{"measurement": "growth inhibition", "setting": "[1]; at 1.2 µM", "result": -11, "unit": "%"}, {"measurement": "growth inhibition", "setting": "[1]; at 3.7 µM", "result": -6, "unit": "%"}, {"measurement": "growth inhibition", "setting": "[1]; at 11.0 µM", "result": 3, "unit": "%"}, {"measurement": "growth inhibition", "setting": "[1]; at 33.0 µM", "result": "92% (active)"}, {"measurement": "growth inhibition", "setting": "[1]; at 100.0 µM", "result": "89% (active)"}, {"measurement": "growth inhibition", "setting": "[2]; at 1.2 µM", "result": -38, "unit": "%"}, {"measurement": "growth inhibition", "setting": "[2]; at 3.7 µM", "result": -26, "unit": "%"}, {"measurement": "growth inhibition", "setting": "[2]; at 11.0 µM", "result": -25, "unit": "%"}, {"measurement": "growth inhibition", "setting": "[2]; at 33.0 µM", "result": "91% (active)"}, {"measurement": "growth inhibition", "setting": "[2]; at 100.0 µM", "result": "90% (active)"}, {"measurement": "growth inhibition", "setting": "[3]; at 1.2 µM", "result": -15, "unit": "%"}, {"measurement": "growth inhibition", "setting": "[3]; at 3.7 µM", "result": 6, "unit": "%"}, {"measurement": "growth inhibition", "setting": "[3]; at 11.0 µM", "result": 10, "unit": "%"}, {"measurement": "growth inhibition", "setting": "[3]; at 33.0 µM", "result": 4, "unit": "%"}, {"measurement": "growth inhibition", "setting": "[3]; at 100.0 µM", "result": -18, "unit": "%"}, {"measurement": "growth inhibition", "setting": "[4]; at 1.2 µM", "result": 14, "unit": "%"}, {"measurement": "growth inhibition", "setting": "[4]; at 3.7 µM", "result": 7, "unit": "%"}, {"measurement": "growth inhibition", "setting": "[4]; [16]", "result": -22, "unit": "%"}, {"measurement": "growth inhibition", "setting": "[4]; at 11.0 µM", "result": 20, "unit": "%"}, {"measurement": "growth inhibition", "setting": "[4]; at 33.0 µM", "result": "92% (active)"}, {"measurement": "growth inhibition", "setting": "[4]; [17]", "result": "94% (active)"}, {"measurement": "growth inhibition", "setting": "[4]; at 50.0 µM", "result": "82.7% (active)"}, {"measurement": "growth inhibition", "setting": "[4]; at 100.0 µM", "result": "92% (active)"}, {"measurement": "growth inhibition", "setting": "[5]; at 1.2 µM", "result": -1, "unit": "%"}, {"measurement": "growth inhibition", "setting": "[5]; at 3.7 µM", "result": -9, "unit": "%"}, {"measurement": "growth inhibition", "setting": "[5]; [16]", "result": -10, "unit": "%"}, {"measurement": "growth inhibition", "setting": "[5]; at 11.0 µM", "result": 4, "unit": "%"}, {"measurement": "growth inhibition", "setting": "[5]; at 33.0 µM", "result": "87% (active)"}, {"measurement": "growth inhibition", "setting": "[5]; [17]", "result": "92% (active)"}, {"measurement": "growth inhibition", "setting": "[5]; at 50.0 µM", "result": "83.8% (active)"}, {"measurement": "growth inhibition", "setting": "[5]; at 100.0 µM", "result": "93% (active)"}, {"measurement": "growth inhibition", "setting": "[6]; at 1.2 µM", "result": 12, "unit": "%"}, {"measurement": "growth inhibition", "setting": "[6]; at 3.7 µM", "result": 4, "unit": "%"}, {"measurement": "growth inhibition", "setting": "[6]; at 11.0 µM", "result": 5, "unit": "%"}, {"measurement": "growth inhibition", "setting": "[6]; at 33.0 µM", "result": "93% (active)"}, {"measurement": "growth inhibition", "setting": "[6]; at 100.0 µM", "result": "89% (active)"}, {"measurement": "growth inhibition", "setting": "[7]; [16]", "result": 61, "unit": "%"}, {"measurement": "growth inhibition", "setting": "[7]; [17]", "result": "93% (active)"}, {"measurement": "growth inhibition", "setting": "[7]; at 50.0 µM", "result": "87.4% (active)"}, {"measurement": "growth inhibition", "setting": "[8]; at 1.2 µM", "result": 5, "unit": "%"}, {"measurement": "growth inhibition", "setting": "[8]; at 3.7 µM", "result": -17, "unit": "%"}, {"measurement": "growth inhibition", "setting": "[8]; at 11.0 µM", "result": 13, "unit": "%"}, {"measurement": "growth inhibition", "setting": "[8]; at 33.0 µM", "result": "94% (active)"}, {"measurement": "growth inhibition", "setting": "[8]; at 100.0 µM", "result": "90% (active)"}, {"measurement": "growth inhibition", "setting": "[9]; [16]", "result": 23, "unit": "%"}, {"measurement": "growth inhibition", "setting": "[9]; [17]", "result": "89% (active)"}, {"measurement": "growth inhibition", "setting": "[9]; at 50.0 µM", "result": "86% (active)"}, {"measurement": "growth inhibition", "setting": "[10]; at 1.2 µM", "result": 26, "unit": "%"}, {"measurement": "growth inhibition", "setting": "[10]; at 3.7 µM", "result": 26, "unit": "%"}, {"measurement": "growth inhibition", "setting": "[10]; [16]", "result": -7, "unit": "%"}, {"measurement": "growth inhibition", "setting": "[10]; at 11.0 µM", "result": 35, "unit": "%"}, {"measurement": "growth inhibition", "setting": "[10]; at 33.0 µM", "result": "94% (active)"}, {"measurement": "growth inhibition", "setting": "[10]; [17]", "result": "95% (active)"}, {"measurement": "growth inhibition", "setting": "[10]; at 50.0 µM", "result": "86.5% (active)"}, {"measurement": "growth inhibition", "setting": "[10]; at 100.0 µM", "result": "94% (active)"}, {"measurement": "growth inhibition", "setting": "[11]; at 1.2 µM", "result": -35, "unit": "%"}, {"measurement": "growth inhibition", "setting": "[11]; at 3.7 µM", "result": -29, "unit": "%"}, {"measurement": "growth inhibition", "setting": "[11]; at 11.0 µM", "result": -9, "unit": "%"}, {"measurement": "growth inhibition", "setting": "[11]; at 33.0 µM", "result": "87% (active)"}, {"measurement": "growth inhibition", "setting": "[11]; at 100.0 µM", "result": "91% (active)"}, {"measurement": "growth inhibition", "setting": "[12]; at 1.2 µM", "result": 1, "unit": "%"}, {"measurement": "growth inhibition", "setting": "[12]; at 3.7 µM", "result": 3, "unit": "%"}, {"measurement": "growth inhibition", "setting": "[12]; at 11.0 µM", "result": 43, "unit": "%"}, {"measurement": "growth inhibition", "setting": "[12]; at 33.0 µM", "result": "92% (active)"}, {"measurement": "growth inhibition", "setting": "[12]; at 100.0 µM", "result": "88% (active)"}, {"measurement": "growth inhibition", "setting": "[13]; at 1.2 µM", "result": -11, "unit": "%"}, {"measurement": "growth inhibition", "setting": "[13]; at 3.7 µM", "result": -13, "unit": "%"}, {"measurement": "growth inhibition", "setting": "[13]; at 11.0 µM", "result": 13, "unit": "%"}, {"measurement": "growth inhibition", "setting": "[13]; at 33.0 µM", "result": "91% (active)"}, {"measurement": "growth inhibition", "setting": "[13]; at 100.0 µM", "result": "92% (active)"}, {"measurement": "growth inhibition", "setting": "[14]; [16]", "result": -4, "unit": "%"}, {"measurement": "growth inhibition", "setting": "[14]; [17]", "result": "94% (active)"}, {"measurement": "growth inhibition", "setting": "[14]; at 50.0 µM", "result": "83% (active)"}, {"measurement": "growth inhibition", "setting": "[15]; at 1.2 µM", "result": 7, "unit": "%"}, {"measurement": "growth inhibition", "setting": "[15]; at 3.7 µM", "result": -5, "unit": "%"}, {"measurement": "growth inhibition", "setting": "[15]; at 11.0 µM", "result": 11, "unit": "%"}, {"measurement": "growth inhibition", "setting": "[15]; at 33.0 µM", "result": "93% (active)"}, {"measurement": "growth inhibition", "setting": "[15]; at 100.0 µM", "result": "85% (active)"}]}
